For eight molecules, growth results are on record in PubChem BioAssay (NCI).

Among the test systems are NCI-H226 lung; NCI-H322M lung; NCI-H460 lung; NCI-H522 lung; A549/ATCC NSCLC; 786-0 renal; COLO 205 colon; DU-145 prostate; K-562 leukemia; MALME-3M melanoma; MDA-MB-231 breast; RXF 393 renal; SF-268 CNS; SF-295 CNS; SF-539 CNS; UACC-257 melanoma; M14 melanoma; HCT-15 colon; HOP-62 NSCLC.
Holding throughout (experiment): NCI-60 one-dose screen, 48 h (100 = growth as untreated, 0 = no growth, -100 = all killed)
Common to all, as to conditions: 10 µM

Compounds without any hit were thinned out: in the full panel of roughly 83,000, 20% have a hit.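 Method: cells in 96-well plates; compound added at one concentration; 48 h incubation; percent growth measured; values under 10 scored active.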 Unmarked numbers belong to inactive results. Active and inactive are the calls of the source.

Regarding `O=C1CC[C@@H]2CCCC[C@@H]2C1`, the growth with NCI-H226 lung was 105%; in the assay with NCI-H322M lung, 110%; with NCI-H460 lung, 112%; with NCI-H522 lung, 90.3%; with A549/ATCC NSCLC it was 107%; in the assay with 786-0 renal, 103%. Besides, the growth in the assay with COLO 205 colon is 108%; in the assay with DU-145 prostate, 123%; in the assay on K-562 leukemia, 110%; in the assay on MALME-3M melanoma, 98.8%; with MDA-MB-231 breast, 96%; in the assay on RXF 393 renal, 130%. Also, the growth was 113% in the assay with SF-268 CNS; 110% in the assay with SF-295 CNS; 102% in the assay on SF-539 CNS; 116% in the assay on UACC-257 melanoma; 101% in the assay on M14 melanoma; 113% in the assay on HCT-15 colon.
On to `O=C(Nc1cccc(-n2cc(-c3ccncc3)c(-c3ccc(O)c(Cl)c3)n2)c1)Nc1ccc(Cl)c(Cl)c1`, for which the growth in the assay with NCI-H226 lung is 51.1%; with NCI-H322M lung, -6.78% (active); in the assay with HOP-62 NSCLC it was 8.83% (active); in the assay on NCI-H460 lung, -4.26% (active); in the assay on NCI-H522 lung, -13.1% (active); in the assay on A549/ATCC NSCLC, 0.252% (active). The growth in the assay with 786-0 renal was -6.94% (active); with COLO 205 colon, 77.8%; in the assay on DU-145 prostate, 11.5%; in the assay on K-562 leukemia, 5.72% (active); in the assay with MALME-3M melanoma it was -27% (active); with MDA-MB-231 breast, -44.9% (active). Besides, the growth in the assay with RXF 393 renal was -26.2% (active); with SF-268 CNS, 10.9%; in the assay on SF-295 CNS, -40.4% (active); in the assay with SF-539 CNS, -19.8% (active); in the assay with UACC-257 melanoma it was -42.7% (active); in the assay on M14 melanoma, -50.3% (active). Further, the growth with HCT-15 colon is 14.1%.
For `CC/C(=C(/c1ccc(OCCN(C)C)cc1)c1ccc(OC(=O)CCCCCCCCC(=O)c2c(C)[nH]c(/C=C3\N=C(c4ccc[nH]4)C=C3OC)c2C)cc1)c1ccccc1`, the growth is 52.6% in the assay with NCI-H226 lung; 77% in the assay on NCI-H322M lung; 75.9% in the assay with HOP-62 NSCLC; 46.9% in the assay on NCI-H460 lung; 54.5% in the assay with NCI-H522 lung; 50% in the assay on A549/ATCC NSCLC. In addition, the growth was 63.9% with 786-0 renal; 67.6% with DU-145 prostate; 33.5% in the assay with K-562 leukemia; 68.1% with MALME-3M melanoma; 11.2% in the assay on MDA-MB-231 breast; 69.1% with RXF 393 renal. In addition, the growth with SF-268 CNS was 71.7%; in the assay on SF-295 CNS, 89%; in the assay on SF-539 CNS it was 83.4%; in the assay with UACC-257 melanoma, 90.5%; with M14 melanoma, 38.6%; in the assay on HCT-15 colon it was 58%.
Regarding `Cc1ccc(NC(=O)CSc2nc3ccccc3c(=O)n2CCc2ccccc2)c(C(=O)O)c1`, the growth with NCI-H226 lung was 101%; with NCI-H322M lung it was 90.9%; with HOP-62 NSCLC, 94.4%; in the assay on NCI-H460 lung it was 110%; in the assay on NCI-H522 lung, 90.1%; in the assay with A549/ATCC NSCLC, 98%. For the same molecule, the growth with 786-0 renal is 90.5%; with COLO 205 colon, 103%; with DU-145 prostate it was 117%; with MDA-MB-231 breast, 90.6%; with SF-268 CNS it was 104%; in the assay on SF-295 CNS, 91.8%. In addition, the growth with SF-539 CNS was 104%; in the assay on UACC-257 melanoma, 98.1%; with M14 melanoma, 97.8%; in the assay on HCT-15 colon, 107%.
Turning to `c1ccc2c(-c3nc(N4CCOCC4)c4c5c(sc4n3)CCCCCC5)cccc2c1`, the growth is 93.8% in the assay on NCI-H226 lung; 110% in the assay with NCI-H322M lung; 101% with HOP-62 NSCLC; 104% in the assay with NCI-H460 lung; 91.2% in the assay on NCI-H522 lung; 97.7% with A549/ATCC NSCLC. Further, the growth is 103% in the assay with 786-0 renal; 114% in the assay with COLO 205 colon; 119% in the assay with DU-145 prostate; 115% with K-562 leukemia; 97% in the assay with MALME-3M melanoma; 96.7% in the assay on MDA-MB-231 breast. Besides, the growth with RXF 393 renal is 95.9%; in the assay on SF-268 CNS it was 102%; in the assay with SF-295 CNS, 98.1%; in the assay with SF-539 CNS, 98.9%; in the assay with UACC-257 melanoma it was 110%; in the assay with M14 melanoma, 110%. Besides, the growth in the assay on HCT-15 colon was 100%.
For the molecule `CC(C)(C)c1cc(Br)cc(C(C)(C)C)c1O`, the growth with NCI-H226 lung was 97.5%; with NCI-H322M lung, 96.7%; with HOP-62 NSCLC it was 120%; with NCI-H460 lung, 117%; in the assay on NCI-H522 lung it was 115%; in the assay with A549/ATCC NSCLC it was 91.1%. Moreover, the growth in the assay on 786-0 renal was 103%; with COLO 205 colon, 113%; in the assay on DU-145 prostate it was 113%; in the assay with K-562 leukemia it was 101%; with MALME-3M melanoma, 103%; in the assay with MDA-MB-231 breast it was 116%. Also, the growth in the assay with RXF 393 renal was 101%; in the assay on SF-268 CNS, 113%; with SF-295 CNS, 97.8%; in the assay with SF-539 CNS, 104%; with UACC-257 melanoma, 104%; with HCT-15 colon it was 105%.
With `Cc1nc2oc3ccccc3c(=O)c2cc1C(=O)NCc1ccccc1`, the growth was 105% in the assay with NCI-H226 lung; 76.2% with NCI-H322M lung; 90.5% in the assay on HOP-62 NSCLC; 32.2% with NCI-H460 lung; 86.4% in the assay with NCI-H522 lung; 68.9% in the assay with A549/ATCC NSCLC. The growth in the assay on 786-0 renal is 61.5%; in the assay on COLO 205 colon, 39.9%; in the assay on DU-145 prostate it was 77%; with K-562 leukemia it was 13.1%; in the assay with MDA-MB-231 breast, 87.9%; in the assay with RXF 393 renal, 113%. The growth in the assay with SF-268 CNS is 83%; in the assay with SF-295 CNS, 43.2%; in the assay on SF-539 CNS it was 93.4%; in the assay on UACC-257 melanoma, 68.1%; in the assay on M14 melanoma it was 45.9%; in the assay with HCT-15 colon, 70.2%.
Consider `COc1ccc(-c2nn(-c3cccc(NC(=O)Nc4cc(C(F)(F)F)cc(C(F)(F)F)c4)c3)cc2-c2ccncc2)cc1Cl`, for which the growth in the assay on NCI-H226 lung is 24.2%; in the assay on NCI-H322M lung, 4.66% (active); in the assay on HOP-62 NSCLC, 3.91% (active); in the assay with NCI-H460 lung, -3.36% (active); in the assay with NCI-H522 lung, -30% (active); in the assay on A549/ATCC NSCLC, 0.691% (active). In addition, the growth was -12.8% (active) in the assay with 786-0 renal; -88.9% (active) in the assay with COLO 205 colon; 17.6% in the assay on DU-145 prostate; 7.03% (active) with K-562 leukemia; -19.9% (active) in the assay on MALME-3M melanoma; -63% (active) in the assay with MDA-MB-231 breast. In addition, the growth in the assay with RXF 393 renal was -12.6% (active); in the assay on SF-268 CNS, 9.51% (active); with SF-295 CNS, -1.97% (active); in the assay on SF-539 CNS, -42.9% (active); in the assay on UACC-257 melanoma it was -31% (active); with HCT-15 colon, 12.1%.
